Assay results reported in PubChem BioAssay (NCI).
Compounds without any hit were thinned out: in the full panel of roughly 83,000, 20% have a hit.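 Compound tested at a single concentration for 48 hours in 96-well plates; a percent growth value below 10 was scored as active.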 Unmarked numbers belong to inactive results. The source made the active and inactive calls.

Key:
Experiment in all cases: NCI-60 one-dose screen, 48 h (100 = growth as untreated, 0 = no growth, -100 = all killed)
Settings in all cases: 10 µM unless noted
[1] = tested on: NCI-H23 lung
[2] = tested on: NCI-H226 lung
[3] = tested on: NCI-H322M lung
[4] = tested on: HOP-62 NSCLC
[5] = tested on: NCI-H460 lung
[6] = tested on: HOP-92 NSCLC
[7] = tested on: NCI-H522 lung
[8] = tested on: A549/ATCC NSCLC
[9] = tested on: 786-0 renal
[10] = tested on: COLO 205 colon
[11] = tested on: DU-145 prostate
[12] = tested on: K-562 leukemia
[13] = tested on: MALME-3M melanoma
[14] = tested on: MDA-MB-231 breast
[15] = tested on: RXF 393 renal
[16] = tested on: SF-268 CNS
[17] = tested on: SF-295 CNS
[18] = tested on: SF-539 CNS
[19] = tested on: UACC-257 melanoma
[20] = tested on: M14 melanoma

SMILES | growth [1] | growth [2] | growth [3] | growth [4] | growth [5] | growth [6] | growth [7] | growth [8] | growth [9] | growth [10] | growth [11] | growth [12] | growth [13] | growth [14] | growth [15] | growth [16] | growth [17] | growth [18] | growth [19] | growth [20]
COc1ccc(-c2nc3ccc(-c4nnc(SCc5ccccc5)o4)cc3[nH]2)cc1 | 8.09% (active) | -76.5% (active) | 0.722% (active) | -72.7% (active) | -15.7% (active) | 20.9% | -16.2% (active) | -5.6% (active) | -62.5% (active) | 44.6% | 10.2% | 11.2% | -74.9% (active) | -67.3% (active) | -75.3% (active) | -6.18% (active) | -75% (active) | -99.7% (active) | 21.8% | 5.59% (active)
O=C(NNC(=O)c1ccc(OCc2nc3ccc(Cl)cc3[nH]2)cc1)Nc1ccc(Cl)c(Cl)c1 | 47% | 93% | 47.6% | 65.4% | 27.5% | 62.1% | 60.4% | 60.2% | 80.8% | 105% | 73% | 29.6% | 6.73% (active) | 44.1% | 69.4% | 85.6% | 101% | 43.3% | 95.6% | 56.4%
Cc1ccc(-c2cc(-c3ccccc3)[nH]c(=O)c2C#N)cc1 | 96.4% | 86.8% | 91.2% | 85.3% | 90.8% | 45.7% | 74.9% | 77.3% | 88.4% | 124% | 97.3% | 74.4% | 106% | 83.8% | 101% | 92.9% | 90.4% | 81.9% | 101% | 111%
Cc1nc(N)ncc1-c1ccc2ncnc(N3CCc4cc(F)c(Cl)cc43)c2c1 | 84.3% | 73.7% | 28.7% | 72.8% | 76.7% | 13.6% | 68.2% | 56.2% | 39.1% | 81.5% | 47.3% | 61.7% | 91.9% | 35.3% | 14.6% | 45.9% | 84.9% | 67% | 105% | 102%
O=C(Nc1ccc(F)cc1)Nc1nc2ccc([N+](=O)[O-])cc2s1 | -11.8% (active) | 1.42% (active) | 7.52% (active) | -0.8% (active) | -3.01% (active) | -3.56% (active) | -23.7% (active) | 6.83% (active) | 1.6% (active) | -77.5% (active) | 24.2% | 6.19% (active) | -17.9% (active) | -2.3% (active) | -14.9% (active) | 18% | -46% (active) | 7.13% (active) | -12.8% (active) | -3.58% (active)
NS(=O)(=O)c1cccc(Nc2nc(SCC(=O)c3ccc(F)cc3)nc3ccccc23)c1 | 5.36% (active) | 15.3% | 22.9% | 5.89% (active) | 12.5% | 29% | -0.334% (active) | 28.1% | 26.1% | 26.4% | 9.74% (active) | 8.34% (active) | 10.6% | 7.12% (active) | 38.9% | 8.21% (active) | -5.65% (active) | 8.17% (active) | 14.4% | 23.3%
O=C1c2cccc3c(N4CCN(c5ccccc5)CC4)ccc(c23)C(=O)N1c1cccc(-c2nn(-c3ccccc3)cc2-c2nc3ccccc3s2)c1 | 88.5% | 82% | 97% | 110% | 110% | 120% | 108% | 113% | 102% | 110% | 108% | 91.1% | 88.8% | 95.1% | 106% | 101% | 103% | 95.1% | 113% | 104%
